The values that follow come from PubChem BioAssay (NCATS).

Records with an inconclusive call do not appear. A call without a number means that no potency is given here. Calls of active or inactive are those of the source. Calls come from the whole dose curve; as a rule, active = well fitted curve in the direction sought with a large enough effect; inconclusive = small, poorly fitted or top-dose-only effect, or another doubt; inactive = no such curve, though single readings can be large or run the other way. Peptide text beside a SMILES is read from it. * marks the point of attachment. Hexanoyl = CCCCCC(=O)*

This experiment in a line: qHTS for activators of dead-cell proteases activity screened against the NCATS CANVASS Library (AID 1347392).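 Note: luminescence from protease leaking out of membrane-damaged cells cleaving impermeant substrate; rising signal means more cytotoxicity.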 The following applies: HepG2 cytotoxicity, dead-cell protease luminescence, 5 h; series mostly up to 46.1 µM. The text has this: Natural products and their derivatives continue to be wellsprings of nascent therapeutic potential. However, many laboratories have limited resources for biological evaluation, leaving their previously isolated or synthesized compounds largely or completely untested. To address this issue, the Canvass library of natural products was assembled (https://tripod.nih.gov/canvass), in collaboration with academic and industry researchers, for quantitative high-throughput screening (qHTS) across a diverse set of cell-based and biochemical assays. The pure (>85% purity by liquid chromatography/mass spectrometry [LC/MS]) Canvass library of 346 natural products were submitted by 45 academic laboratories and companies around the world. We collected pure natural products to circumvent deconvolution and structure elucidation due to time and resource limitations. The library was formatted into 1536-well plates and evaluated in 50 qHTS (in an 11-pnt concentration series) bioassays with broad scope of disease-relevant mechanisms. The resulting data set from 50 different assays was then systematically analyzed to identify overall trends and specific natural products with interesting biological activities. Reported herein are the results of each individual qHTS and their corresponding assay protocol. This cytotoxicity assay measures dead-cell protease activity (proteases are released from cells that have lost membrane integrity). A luminogenic cell-impermeant peptide substrate (AAF-aminoluciferin) is used to measure dead-cell protease activity. The amount of luminescence directly correlates with the percentage of cells undergoing cytotoxic stress. National Center for Advancing Translational Sciences (NCATS), Rockville, MD National Institute of Health (NIH), Bethesda, Maryland
Protease-screen assay protocol: 1. In a white-solid bottom 1536-well plate, 5 uL of HepG2 cell suspension was dispensed using a Multidrop Combi (Thermo Fisher Scientific) at a final concentration of 2000 cells / well. 2. The assay plates were incubated for 18 hours at 37C, 5% CO2 to acclimate and attach. 3. […] of compounds (in DMSO; columns 5-48), vehicle control DMSO, and positive control were pin transferred into the assay plates using the Kalypsis pin tool (Wako USA) equipped with a 1536-well pin heads. This yields a final CANVASS compound concentration of 0.4 nM - 95 uM. 4. The assay plates were incubated for 5 hours at 37C, 5% CO2. 5. After compound treatment, 5 uL per well of CytoTox-Glo (Promega) reagent was added using the BioRAPTR dispenser. 6. The assay plates were incubated for 15 min at room temperature. 7. The luminescence readout was obtained using the ViewLux plate reader (PerkinElmer) using a clear emission filter, 2x binning, 1 sec exposure settings.
(In general: Quantitative high-throughput screening tests each substance at several concentrations.)
In the case of `CO[C@@H](C[C@@H](C)[C@@H](O)/C=C/C=C/CNC(=O)C(C)(C)[C@H](O)\C(C)=C/C=C\C=C\Cc1cnco1)[C@]1(O)[C@@H](C)C(=O)N(C)[C@@]12COC2=O`, the Potency entry is “inactive”.

With `C[C@@]12C[C@@H](C[C@@H]3C(=O)O[C@@H](c4ccoc4)[C@H](OC(=O)c4ccccc4)[C@@H]31)OC2=O`, the Potency result was “inactive”. On the same count and under the same terms, then `C[C@H]1C=C[C@H]2CCCC[C@@H]2[C@H]1C(=O)[C@H]1CC2=C(C(=O)O)CCN2C1=O`, with “inactive”. With `C/C=C(/C)c1c(Cl)c(O)c(C)c2c1Oc1c(Cl)c(O)c(Cl)c(C)c1C(=O)O2`, the Potency entry is “inactive”.

On to `C/C1=C/[C@@H](C)[C@H](O)C/C=C/CC/C=C/C(=O)O[C@@H]1[C@H](C)C(=O)CCCC1CC(=O)NC(=O)C1`, for which the Potency result is “inactive”. On to `C=C1CC[C@@H](O[C@H]2C[C@@](O)([C@H](C)NC(=O)c3[nH]c(C)c(Cl)c3Cl)[C@H](O)[C@@H](C)O2)[C@@H]2C=C[C@H](C)C(/C(O)=C3/C(=O)[C@H](C(C)C)N([C@@H]4O[C@H](C)[C@H](OC(N)=O)[C@H](OC(C)=O)[C@@H]4OC)C3=O)[C@@H]12` (stereo not given in full), for which the Potency entry is “inactive”. Take `CC[C@H](O)CCCCC[C@@H]1NC(=O)[C@H]2CCCCN2C(=O)[C@H]([C@H](C)CC)NC(=O)[C@H](Cc2cn(OC)c3ccccc23)NC1=O`: the Potency entry is “inactive”. On the same count and under the same terms, then `C=C[C@@]1(C)CC[C@@H]([C@H](C)C(=O)/C=C/C(C)(C)O)O1`, with “inactive”; and `O=C1CCC(=O)N(O)CCCCCNC(=O)CCC(=O)N(O)CCCCCNC(=O)CCC(=O)N(O)CCCCCN1`, with “inactive”; and `O=C1OC(CCO)c2cccc(O)c21` (stereo not given), with “inactive”. On the same count and under the same terms, for `C[n+]1cc2cc(C(N)=O)[nH]c3c(=N)c(Cl)c(N)c1c23` the value was “inactive”; for `O=c1cc(-c2ccc(O)cc2)oc2cc(O)c([C@@H]3OC(CO)[C@H](O)[C@@H](O)[C@H]3O)c(O)c12` (stereo not given in full), “inactive”; for `COC(=O)c1cc2cc3c(c(O)c2c(=O)o1)OC1(CC3)CC2=C(O1)C(=O)c1c(O)c(OC)cc(OC)c1C2=O` (stereo not given), “inactive”.

Regarding `C/C(=C\[C@H](C)C(=O)C[C@H](O)CC1CC(=O)NC(=O)C1)[C@@H]1OC(=O)CCCC/C=C/[C@@H](O)C[C@@H]1C`, the Potency entry is “inactive”. Same read-out and setting: then `C[C@@]12CCC[C@@](C)(C(=O)OP(=O)(O)OC[C@H]3O[C@@H](n4cnc5c(N)ncnc54)[C@H](O)[C@@H]3O)[C@H]1C[C@@H](O)[C@@]13C[C@@H](CC[C@@H]21)[C@](C)(O)C3`, with “inactive”. Regarding `CCCc1c2c([nH]c(=O)c1C)C(=O)c1[nH]c(=O)c(C)c(CCC)c1C2=O`, the Potency entry is “inactive”.

With `C=C[C@]1(C)CC[C@@H]([C@H](C)C(=O)CC=C(C)C)O1`, the Potency entry is “inactive”. As to `COC(=O)[C@@]1(C)CCC[C@]2(C)c3cc(OC)ccc3CC[C@@H]12`, the Potency result was “inactive”.

With `COC(=O)c1cccc2oc(-c3cccc4oc(-c5c(C)cccc5O)nc34)nc12`, the Potency entry was “inactive”.

Turning to `Cc1occ2c1C(=O)c1c(cc(O)c(O)c1O)C2=O`, the Potency result was “inactive”. Same read-out and setting: for `CO[C@H]1/C=C/CCCCC(=O)O[C@@H](/C(C)=C/[C@H](C)C(=O)C[C@H](O)CC2CC(=O)NC(=O)C2)[C@@H](C)C1` the value was “inactive”; for `O=C1c2c(O)cc(O)cc2OC(c2ccc(O)cc2)C1O` (stereo not given), “inactive”; for `CN1CC[C@]2(c3cccc4c3N[C@H]3N(C)CC[C@@]43[C@]34CCN(C)[C@H]3Nc3ccccc34)c3ccccc3N[C@H]12`, “inactive”. In the case of `C[C@H]1CCC2(OC1)O[C@H]1C[C@H]3[C@@H]4CC(=O)[C@]5(O)C[C@H](O)CC[C@@]5(C)[C@H]4CC[C@@]3(C)[C@H]1[C@H]2C` (stereo not given in full), the Potency entry was “inactive”.

`C=CC(C)(C)C(=O)[C@@H](C)[C@@H]1CC[C@@](C)(C=C)O1`: the Potency result was “inactive”. For `C=C[C@@]1(C)CC[C@@H]([C@H](C)C(C)=O)O1`, the Potency result is “inactive”.

Consider `C/C=C/C1C=CC2CC(C)CC(C)C2C1C(=O)CC(=O)NC(CO)C/C=C/CCCCC` (stereo not given), for which the Potency result was “inactive”.

Regarding `C/C=C1/CN2C3CC1C1C=CC(=O)N4c5ccccc5[C@@]3(C[C@@H]2C2=C[C@H]3C5CC6N(CC[C@@]67c6ccccc6N(C2=O)[C@@H]37)C/C5=C/C)[C@H]14` (stereo not given in full), the Potency result is “inactive”. Still for that read-out and setting: for `O=C1CC2OCC=C3CN4C5CC3C2[C@@H]2N1c1ccccc1[C@]52C[C@@H]4C1=C[C@H]2C3CC4N(CC[C@@]45c4ccccc4N(C1=O)[C@@H]25)C/C3=C/CO` (stereo not given in full) the value was “inactive”; for `COc1c(O)cc2c(c1O)C(=O)c1c(coc1C)C2=O`, “inactive”; for `COc1cc2oc3ccccc3c(=O)c2cc1OC`, “inactive”. Same read-out and setting: for `C/C=C1/C2=CCCN3C(=O)O[C@H]([C@H]1O)[C@H]23` the value was “inactive”. Same read-out and setting: for `CN1C(=O)C(=O)N2C(=C[C@]3(c4c[nH]c5ccccc45)c4ccccc4N[C@H]23)C1=O` the value was “inactive”; for `CC1=C2CC[C@]3(C)[C@H](CC=C4[C@@H]5CC(C)(C)CC[C@@H]5C(=O)[C@H](O)[C@]43C)[C@@]2(C)C=C(O)C1=O`, “inactive”. As to `COc1ccc([C@@H]2CC(=O)c3c(cc(O)c(C/C=C(\C)CCC=C(C)C)c3O)O2)cc1`, the activation (cytotoxicity) was -1.61% [at 9.19 µM] (inactive). For `CC(C)=CCC[C@]1(C)[C@H]2CC(=O)[C@@]3(CO3)[C@@H]1C2`, the Potency result was “inactive”. The same measure, in the same setting: then `CCCCCC(=O)N[C@@H](CC(C)C)C(=O)N[C@H](C=O)CCC(=O)O` (Hexanoyl-Leu-Glu-aldehyde), with “inactive”; and `CN1CC[C@@]23c4ccccc4N[C@@H]1[C@@]21CCN(C)[C@@H]3Nc2ccccc21`, with “inactive”. On the same count and under the same terms, then `C=C1C[C@]23C=CC(=O)[C@@](C)(CCCC(C)C(=O)N[C@@H](CO)C(=O)O)[C@@H]2C[C@@H]1CC3` (stereo not given in full), with “inactive”. The same measure, in the same setting: then `C/C=C(/C)c1c(Cl)c(OC)c(C)c2c1Oc1c(Cl)c(O)c(Cl)c(C)c1C(=O)O2`, with “inactive”.
